Results taken from PMC4336329 (PLoS ONE, 2015).
The whole screen tested about 310,000 compounds, of which about 14,000 (4.5%) showed an effect of 50% or more. The effect is printed as a negative number. For the sample, strong results were picked, then their nearest neighbours and some compounds at random.

These compounds were tested against human ether-à-go-go-related gene (hERG) potassium channel (human, UniProt Q12809) (assay: primary screen, population patch clamp on CHO cells stably expressing hERG; higher = less effect of the substance).
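Note: peak tail current of the secondary pulse compared with the same well before compound.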

Sequence of human ether-à-go-go-related gene (hERG) potassium channel (Q12809 whole entry, looked up): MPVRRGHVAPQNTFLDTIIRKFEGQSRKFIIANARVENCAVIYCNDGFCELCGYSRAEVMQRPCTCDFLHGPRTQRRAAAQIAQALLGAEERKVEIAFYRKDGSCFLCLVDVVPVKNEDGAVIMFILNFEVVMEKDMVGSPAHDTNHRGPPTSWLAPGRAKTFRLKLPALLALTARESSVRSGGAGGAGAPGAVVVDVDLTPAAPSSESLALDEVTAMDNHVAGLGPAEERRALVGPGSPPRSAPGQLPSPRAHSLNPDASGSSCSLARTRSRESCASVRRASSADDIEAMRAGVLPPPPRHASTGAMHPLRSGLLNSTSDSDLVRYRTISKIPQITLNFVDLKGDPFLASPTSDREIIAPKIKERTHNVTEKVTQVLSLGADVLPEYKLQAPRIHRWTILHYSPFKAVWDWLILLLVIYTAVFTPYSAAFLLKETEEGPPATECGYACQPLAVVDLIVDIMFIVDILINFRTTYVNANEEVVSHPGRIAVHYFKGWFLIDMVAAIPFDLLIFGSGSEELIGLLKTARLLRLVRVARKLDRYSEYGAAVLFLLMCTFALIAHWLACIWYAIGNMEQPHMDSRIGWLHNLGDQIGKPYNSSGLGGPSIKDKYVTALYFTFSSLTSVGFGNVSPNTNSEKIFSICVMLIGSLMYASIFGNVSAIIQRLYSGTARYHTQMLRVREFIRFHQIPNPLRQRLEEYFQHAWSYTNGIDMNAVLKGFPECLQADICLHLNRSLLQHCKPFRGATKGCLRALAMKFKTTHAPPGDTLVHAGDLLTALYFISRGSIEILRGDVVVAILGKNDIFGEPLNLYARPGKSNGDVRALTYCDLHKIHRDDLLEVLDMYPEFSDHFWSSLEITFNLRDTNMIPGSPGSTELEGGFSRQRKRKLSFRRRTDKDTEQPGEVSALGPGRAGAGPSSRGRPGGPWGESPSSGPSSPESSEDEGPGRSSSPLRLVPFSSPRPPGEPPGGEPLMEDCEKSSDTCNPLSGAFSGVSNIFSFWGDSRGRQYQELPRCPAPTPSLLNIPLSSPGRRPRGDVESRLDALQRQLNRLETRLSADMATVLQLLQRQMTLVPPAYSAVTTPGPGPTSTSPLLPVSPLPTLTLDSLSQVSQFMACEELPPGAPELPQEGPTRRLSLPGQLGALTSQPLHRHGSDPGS

Structure (SMILES)	hERG current change (%, negative = inhibition) at 10uM
COc1ccc(Cl)cc1C(=O)CSc1nnnn1C1CCCC1	-6.05%
CCN(CC)N=Nc1ccc(S(=O)(=O)N2CCSC2C(=O)[O-])cc1.[K+] (stereo not drawn)	28.2%
Cc1cccc(C)c1-n1c(SCC(=O)N2CC(=O)Nc3ccccc32)nc2ccccc2c1=O	-0.373%
Cl.OC(Cc1ccccc1)(c1ccccc1)C1CN2CCC1CC2 (stereo not drawn)	-49.7%
CC(=O)c1ccc(NC(=O)CO/N=C(\C)c2cccs2)cc1	-8.22%
C/C(=N/O)c1ccc2c(c1)OCCOCCOc1cc(/C(C)=N/O)ccc1OCCOCCO2	-77.3%
Cc1coc2cc3oc(=O)c(CC(=O)N4C[C@H]5C[C@@H](C4)c4cccc(=O)n4C5)c(C)c3cc12	-41.5%
CCO[C@H]1OC(C(=O)Nc2ccccc2)=C[C@@H](c2cn(C(C)=O)c3ccccc23)[C@@H]1CCCO	-62.5%
CCCCNC(=S)Nc1ccc(C(F)(F)F)cc1	-52.8%
O=C(N/C(=C/c1ccc(Cl)cc1)c1nc2ccccc2[nH]1)c1ccco1	9.34%
N#CC(C(=O)NC1CC1)c1nc2ccccc2nc1N1CCCC1 (stereo not drawn)	-7.63%
COc1ccccc1N1CCN(Cc2cccc(Br)c2)CC1.O=C(O)C(=O)O	-5.27%
O=C(Nc1nc2ccccc2s1)c1cccc(S(=O)(=O)N2CCc3ccccc32)c1	-7.03%
COc1ccc(Cl)cc1S(=O)(=O)N1CCC(C(=O)NC2CCCC2)CC1	-21.2%
CC(=O)c1ccc2c(c1)C1C=CCC1C(c1ccncc1)N2 (stereo not drawn)	-21%
CCN1CCN(C(c2cccs2)C(C)NC(=O)Oc2ccccc2)CC1 (stereo not drawn)	-38.5%
CCOC(=O)C1CCCN(C(=O)c2ccc3nc(-c4cccc(OC)c4)oc3c2)C1 (stereo not drawn)	-28.6%
CCN1CCN(c2ccc(S(=O)(=O)N3CCCCC3)cc2NC(=O)c2ccc(OC(F)F)cc2)CC1	-57.2%
N#C/C(=C\c1ccc(F)c(Cl)c1)S(=O)(=O)c1ccccn1	-6.64%
CC1=C(C(=O)Nc2ccccn2)C(c2ccc(N(C)C)cc2)n2ncnc2N1 (stereo not drawn)	-62.7%
O=C(c1cc(-c2ccc(Cl)cc2)n(-c2ccc(Cl)c(Cl)c2)n1)N1CCOCC1	-57%

Structure (SMILES)	hERG current change (%, negative = inhibition) at 10uM
CCn1cc(C(=O)NCc2ccccc2OC)c(=O)c2ccc(C)nc21	17.6%
Cc1ccccc1C1CC(c2ccc(Br)cc2)Nc2nc(N)nn21 (stereo not drawn)	-52.3%
CN(Cc1cccnc1)Cc1cn(Cc2ccccc2)nc1-c1ccc2c(c1)OCO2	-11.7%
Cc1cc(Br)ccc1NC(=O)CN(C)C(=O)C1CCN(C(=O)c2ccc(F)cc2)CC1	-65.1%
CCOc1ccccc1NC(=O)N1CCC(NC(=O)c2ccccc2C)CC1	-1.06%
Br.COC(=O)c1ccc(CN2CCSC2=N)cc1	6.85%
COC(=O)c1c(NC(=O)COC(=O)c2ccc(NC(=O)CC#N)cc2)sc2c1CCCCC2	17.6%
CCN1/C(=C/c2cccc[n+]2C)Sc2ccc(OC)cc21.[I-]	-67.3%
CC(=O)Cn1nnc(-c2ccc(C(F)(F)F)cc2)n1	6.1%
COc1cccc(OC)c1OCCOCCN1CCN(C)CC1	20.8%
Cc1cc(CN(C)C(=O)c2ccc(OC3CCN(CCc4ccccc4)CC3)cc2)on1	-74.1%
CC(OCC(O)CN(C)CCOc1ccccc1)c1ccc(Cl)cc1 (stereo not drawn)	-43.5%
COc1ccc(NC(=O)CN2CCN(c3ccccc3Cl)CC2)cc1	-61.4%
Cc1csc(NC(=O)c2ccccc2)n1	16.8%
Cc1ccc2oc(C(=O)N3CCN(Cc4nccn4C)CC3)c(C)c2c1	-41.3%
COc1cccc(-c2nnc(SCC3CNC(=O)O3)n2-c2ccc(Cl)cc2)c1 (stereo not drawn)	8.33%
CC(C)NCC(O)COc1c(F)cc(Br)cc1F.Cl (stereo not drawn)	-4.33%
O=C(CN1CCCCCC1)NC(c1ccccc1)c1ccccc1.O=C(O)C(=O)O	-57.7%
COC(=O)c1c(NC(=O)c2ccco2)sc(C)c1C	18.1%
Cc1ccc2nc(C)c3c(c2c1)OC(C(C)(Cl)Br)C3 (stereo not drawn)	-16.5%
Cc1ccc(C(=O)Nc2cc3c(oc2=O)CCCC3=O)cc1	-2.47%
